Where a name gives a salt, the structure may show the parent alone.
Key:
Assay in all cases: thermal shift delta Tm vs DMSO control; higher = stronger stabilization (binding)
Settings in all cases: 12.5 µM; protein concentration 2 µM
[1] = system: LOC_OS01G01410-cb001
Summary of the method: (§1)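 Rice kinase domain constructs were expressed in E. coli, purified, and tested by differential scanning fluorimetry with compound added in DMSO. Each well of a 96-well plate held 19.5 μl of 2 μM kinase in 100 mM potassium phosphate pH 7.5, 150 mM NaCl, 10% glycerol and 5 × SYPRO Orange, and fluorescence was read from 25°C to 95°C at 0.05°C/s. The melting temperature shift is the mean of triplicates, taken against protein with DMSO alone after Boltzmann fitting.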

[2] = system: LOC_OS01G02750-cb003
Summary of the method: as §1

[3] = system: LOC_OS01G10900-cb004
Summary of the method: as §1

[4] = system: LOC_OS01G13800-cb001
Summary of the method: as §1

[5] = system: LOC_OS01G14860-cb001
Summary of the method: as §1

[6] = system: LOC_OS01G21960-cb002
Summary of the method: as §1

[7] = system: LOC_OS01G39600-cb002
Summary of the method: as §1

[8] = system: LOC_OS01G48390-cb002
Summary of the method: as §1

[9] = system: LOC_OS01G51400-cb002
Summary of the method: as §1

[10] = system: T1, LOC_OS01G52050-cb004
T1 sequence (whole entry): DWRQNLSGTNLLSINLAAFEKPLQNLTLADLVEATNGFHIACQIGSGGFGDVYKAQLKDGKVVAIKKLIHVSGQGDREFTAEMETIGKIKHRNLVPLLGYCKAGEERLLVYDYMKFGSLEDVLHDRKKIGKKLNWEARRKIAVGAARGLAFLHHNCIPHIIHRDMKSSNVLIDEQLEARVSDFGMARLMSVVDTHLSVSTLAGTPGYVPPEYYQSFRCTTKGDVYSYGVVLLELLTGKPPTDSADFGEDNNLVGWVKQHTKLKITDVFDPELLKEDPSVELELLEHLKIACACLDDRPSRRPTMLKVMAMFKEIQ
Summary of the method: as §1

[11] = system: LOC_OS01G57100-cb003
Summary of the method: as §1

[12] = system: LOC_OS01G60330-cb001
Summary of the method: as §1

[13] = system: LOC_OS01G60700-cb002
Summary of the method: as §1

[14] = system: LOC_OS01G63280-cb003
Summary of the method: as §1

[15] = system: LOC_OS01G67340-cb003
Summary of the method: as §1

[16] = system: LOC_OS01G70970-cb002
Summary of the method: as §1

[17] = system: LOC_OS02G07810-cb001
Summary of the method: as §1

[18] = system: LOC_OS02G08530-cb003
Summary of the method: as §1

[19] = system: LOC_OS02G14120-cb001
Summary of the method: as §1

[20] = system: LOC_OS02G17970-cb001
Summary of the method: as §1

| Structure (SMILES) | thermal shift delta Tm [1] | thermal shift delta Tm [2] | thermal shift delta Tm [3] | thermal shift delta Tm [4] | thermal shift delta Tm [5] | thermal shift delta Tm [6] | thermal shift delta Tm [7] | thermal shift delta Tm [8] | thermal shift delta Tm [9] | thermal shift delta Tm [10] | thermal shift delta Tm [11] | thermal shift delta Tm [12] | thermal shift delta Tm [13] | thermal shift delta Tm [14] | thermal shift delta Tm [15] | thermal shift delta Tm [16] | thermal shift delta Tm [17] | thermal shift delta Tm [18] | thermal shift delta Tm [19] | thermal shift delta Tm [20] |
| --- | --- | --- | --- | --- | --- | --- | --- | --- | --- | --- | --- | --- | --- | --- | --- | --- | --- | --- | --- | --- |
| CN1CCN(c2nc(C3=C(c4c[nH]c5ccccc45)C(=O)NC3=O)c3ccccc3n2)CC1 [Sotrastaurin] | 0.84 °C | 3.23 °C | 0.77 °C | 0.15 °C | 3.2 °C | 2.53 °C | 3.02 °C | 2.55 °C | 0.38 °C | -0.06 °C | 2.03 °C | 0.97 °C | 0.76 °C | 0.55 °C | 0.35 °C | 0.69 °C | 0.94 °C | 1.16 °C | 1.17 °C | 0.29 °C |
| CCOc1ccn(-c2ccc(F)cc2)c(=O)c1C(=O)Nc1ccc(Oc2ccnc(N)c2Cl)c(F)c1 | 0.18 °C | 1.95 °C | 0.48 °C | 0.21 °C | 3.61 °C | 0.65 °C | -0.36 °C | 2.33 °C | 0.21 °C | 0.98 °C | 1.62 °C | 0.89 °C | 0.32 °C | 6.59 °C | 0.42 °C | 0.37 °C | 1.56 °C | 1.41 °C | 4.74 °C | 1.32 °C |
| C[C@H](NC(=O)c1c(N)nn2cccnc12)c1cc2cccc(C#Cc3cnn(C)c3)c2c(=O)n1-c1ccccc1 | -0.14 °C | 1.49 °C | -0.2 °C | 0 °C | 0.51 °C | 0.17 °C | 0.28 °C | 0.19 °C | 0.28 °C | 2.08 °C | 1.25 °C | 0.23 °C | -0.49 °C | 0 °C | 0.21 °C | 0.36 °C | -0.71 °C | 0.78 °C | 0.56 °C | 0.54 °C |
| Oc1cccc(-c2nc(N3CCOCC3)c3oc4ncccc4c3n2)c1 | 0.96 °C | 0.09 °C | 0.03 °C | 0.75 °C | 0.17 °C | 0.64 °C | 0.74 °C | 0.11 °C | 0.21 °C | 0.11 °C | 1.36 °C | 1.6 °C | 1.37 °C | 0.94 °C | 0.14 °C | 0.33 °C | 0.91 °C | 0.91 °C | 0.49 °C | 0.74 °C |
| CO[C@H]1C[C@@H]2CC[C@@H](C)[C@@](O)(O2)C(=O)C(=O)N2CCCC[C@H]2C(=O)O[C@H]([C@H](C)C[C@@H]2CC[C@@H](OP(C)(C)=O)[C@H](OC)C2)CC(=O)[C@H](C)/C=C(\C)[C@@H](O)[C@@H](OC)C(=O)[C@H](C)C[C@H](C)/C=C/C=C/C=C/1C [Ridaforolimus (Deforolimus, MK-8669)] | 0.73 °C | -1.9 °C | 0.47 °C | 0.18 °C | 0.16 °C | 0.07 °C | -0.26 °C | 0.54 °C | -0.09 °C | 0.11 °C | 0.89 °C | 1.16 °C | 0.84 °C | 0.17 °C | -0.64 °C | 0.14 °C | 0.4 °C | 0.57 °C | 0.4 °C | 0.27 °C |
| C=CC(=O)Nc1ccc2ncnc(Nc3cccc(Br)c3)c2c1 | 0.7 °C | -0.16 °C | -0.13 °C | -0.18 °C | 0.1 °C | 0.15 °C | -12.2 °C | 0.59 °C | 0.29 °C | 0 °C | 0.86 °C | 0.41 °C | 0.96 °C | -0.32 °C | -0.12 °C | 0.22 °C | 0.8 °C | 0.61 °C | -0.18 °C | 0.66 °C |
| CC(C)(O)CNc1ncc(-c2ccnc(Nc3ccnc(Cl)c3)n2)c(CC2CC2)n1 | 0.77 °C | 0.82 °C | 4.56 °C | -0.19 °C | 2.06 °C | 0.91 °C | -0.42 °C | 0.33 °C | 0.19 °C | 0.5 °C | 0.99 °C | 1.94 °C | 0.32 °C | -0.09 °C | 0.66 °C | 0.37 °C | 0.23 °C | 0.89 °C | 1.97 °C | -0.17 °C |
| O=S(=O)(c1cccc2c(I)cccc12)N1CCCNCC1 | 0.23 °C | 0.79 °C | 0.56 °C | 0.43 °C | 0.67 °C | 0.53 °C | 0.27 °C | 1.35 °C | 0.24 °C | 2.58 °C | 0.91 °C | -0.01 °C | 0 °C | 0.2 °C | 0 °C | 0.35 °C | 0.33 °C | 0.35 °C | 0.9 °C | 0.24 °C |
| CCC[C@H](NC(=O)/C(C#N)=C/c1cccc(Br)n1)c1ccccc1 [Degrasyn (WP1130)] | -2.54 °C | -8.18 °C | 0.28 °C | 0.06 °C | -2.02 °C | 0.19 °C | -4.1 °C | -0.09 °C | -1.59 °C | -3.54 °C | 5.82 °C | 0.61 °C | 1.12 °C | -5.45 °C | -3.27 °C | 0.17 °C | 0.68 °C | -0.39 °C | -1.56 °C | 4.33 °C |
| Cc1ccc(F)c(NC(=O)Nc2ccc(-c3cccc4[nH]nc(N)c34)cc2)c1 [Linifanib (ABT-869)] | 3 °C | 3.87 °C | 1.34 °C | 0.36 °C | 2.29 °C | 1.08 °C | 2.02 °C | 4.44 °C | 0.54 °C | 6.66 °C | -0.27 °C | 4 °C | 2.06 °C | 4.52 °C | 2.81 °C | 1.72 °C | 1.34 °C | 3.05 °C | 4.49 °C | 0.94 °C |
| CCc1nc(C(N)=O)c(Nc2ccc(N3CCC(N4CCN(C)CC4)CC3)c(OC)c2)nc1NC1CCOCC1 [Gilteritinib (ASP2215)] | 4.13 °C | 2.42 °C | 2.14 °C | 0.93 °C | 2.59 °C | 3.21 °C | 2.87 °C | 1.66 °C | 0.63 °C | 8.54 °C | 4.25 °C | 11.5 °C | 1.96 °C | 1.07 °C | 4.03 °C | 5.09 °C | 1.35 °C | 5.51 °C | 13.1 °C | 1.65 °C |
| O=C(Nc1cnn2ccc(N3CCC[C@@H]3c3cc(F)ccc3F)nc12)N1CC[C@H](O)C1 [Larotrectinib (LOXO-101) sulfate] | -0.1 °C | 0.5 °C | 0.8 °C | 0.17 °C | 0.39 °C | 0.24 °C | -0.28 °C | 1.09 °C | -0.18 °C | 0.04 °C | 1.19 °C | 0.93 °C | 0.28 °C | -0.24 °C | 0.23 °C | 0.22 °C | 0.18 °C | 0.6 °C | 3.12 °C | 0.72 °C |
| COc1cc2ncnc(Nc3cccc(Cl)c3F)c2cc1OC(=O)N1CCN(C)C[C@H]1C | 0.74 °C | 0.31 °C | 0.52 °C | -0.2 °C | 0.07 °C | 0.37 °C | -0.74 °C | 0.45 °C | 0.35 °C | -0.17 °C | 1.43 °C | 1.34 °C | 0.77 °C | 0.24 °C | 0.62 °C | 0.55 °C | 0.42 °C | 0.94 °C | 0.64 °C | 0.79 °C |

— the supplement of paper PMC9694430
